Measured values published in PubChem BioAssay (NCI).
Where “and” joins values, the source holds several entries; their conditions need not be identical. Equal values may be shown once. This is part of a sample that, as a whole, favours compounds with a hit. Of some 83,000 tested, about 20% had one in any assay.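 The test compound was applied at a single concentration to cells in 96-well plates for 48 hours, and percent growth was recorded.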 Unmarked numbers belong to inactive results. Calls of active or inactive are those of the source. Rule for the calls: active = growth percent below 10; inactive = the rest.

Test system: MDA-MB-468 breast
Experiment: NCI-60 one-dose screen, 48 h (100 = growth as untreated, 0 = no growth, -100 = all killed)
Details: 10 µM unless noted

| SMILES | growth |
| --- | --- |
| N#Cc1ncc(Br)c(NC2CCCCCC2)n1 | 91.9% |
| Cc1cc(F)cc(NS(=O)(=O)c2ccc(-c3cnc(C4CC4)o3)cc2)c1 | -1.16% (active) |
| CSc1nc(C)c([N+](=O)[O-])c(N)n1 | 106% |
| CCOc1ccc2c(S(=O)(=O)O)cccc2c1[N+](=O)[O-] | 104% and 106% |
| Cc1cc(N2CCOCC2)nc(N[C@@H]2CCC[C@H](Nc3ccnc4cc(Cl)ccc34)C2)n1 | -6.14% (active) |
| COc1cc2c(c(OC)c1OC)CCC(c1cccc(C(=O)Nc3cccc(Br)c3)c1)O2 (stereo unspecified) | 58.6% |
| Cc1nccc2c3ccc(OCc4cn(-c5ccc(Cl)cc5)nn4)cc3n(CC(C)C)c12 | -1.72% (active) |
| COc1ccc(NC(=O)c2sc3nc(C)c(C(=O)/C=C/c4cccc(OC)c4)cc3c2N)cc1 | 27.9% |
| COc1ccc(-c2nc3ccc(-c4nc5ccc(N6CCN(c7ccncc7)CC6)cc5[nH]4)cc3[nH]2)cc1OC | -46.3% (active) |
| Oc1ccc(C#CCOc2ccccc2)cc1CNCCN(Cc1ccccn1)Cc1ccccn1 | -10.4% (active) |
| O=C(NC(=S)NNC(=S)NNc1ccccc1)c1ccccc1 | 83.7% |
| CN1C(=O)C2(NN=C(c3cccc4ccccc34)S2)c2ccccc21 (stereo unspecified) | 32.4% |
| Cc1ccc(-c2nc3c(c(-c4ccccc4)nn3-c3ccccc3)c(-c3ccc(O)cc3)c2C#N)cc1 | 52.7% |
| CCN1CCN(c2cc(C)nc(N(CCCNc3ccnc4cc(Cl)ccc34)Cc3ccc4c(c3)OCO4)n2)CC1 | -55.5% (active) |
| COc1ccc(/C=C/c2c(C(=O)/C=C/c3ccccc3)c(C)nc3ccccc23)cc1 | 12.8% |
| CN(C)c1nc(-c2ccco2)n2nc(-c3ccco3)cc2n1 | -22.1% (active) |
| CCC1=C(c2ccc(OC)cc2)C(C)(C)Oc2cc(O)c(CN3CCCC3)cc21 | 69.5% |
| O=C(/C=C/c1ccccc1)c1ccc(Nc2nc(NCCO)nc(Nc3ccc(Cl)cc3)n2)cc1 | 64.5% |

| SMILES | growth |
| --- | --- |
| O=[N+]([O-])c1ccc2c(c1)S(=O)c1cc([N+](=O)[O-])ccc1N2 | 94.8% |
| COc1ccc(-c2ccc(C)n2-c2ccc(-c3nc4ccccc4s3)cc2)cc1 | 3.77% (active) |
| CCOc1ccc(/C=N\N=C\c2ccc(OCC)cc2)cc1 | 77% |
| C=C1C(=O)O[C@H]2[C@H]1CC/C(COC(=O)CSCC(=O)OC/C1=C/CC[C@@]3(C)O[C@H]3[C@H]3OC(=O)C(=C)[C@@H]3CC1)=C\CC[C@@]1(C)O[C@@H]21 | -1.97% (active) |
| Cc1ccc2[nH]c(=O)c3c(c2c1)OC(N)=C(C#N)C31C(=O)c2cccc3cccc1c23 (stereo unspecified) | 95.1% |
| Fc1ccccc1Nc1n[nH]c(=S)s1 | 106% |
| CCc1cccc2c3c(sc12)C(c1ccc(F)cc1)C(C#N)=C(/N=C/c1ccc(Cl)cc1)O3 (stereo unspecified) | 31% |
| Cc1cc(C)c(S(=O)(=O)/N=c2/n(-c3ccccc3)nc3n2CCN3C2=NCCN2)c(C)c1 | 30% |
| COC(=O)/C=C1\S/C(=N\NC(=O)c2cc3ccc2/C=C\c2ccc(cc2)/C=C\3)N(Cc2ccccc2)C1=O | 21.1% |
| COc1cc(NC(=O)COc2cc(C)nc3ccc(OC)cc23)cc(OC)c1 | 76.3% |
| O=C(O)/C=C/c1cn(-c2ccccc2)nc1-c1ccc(F)cc1 | 104% |
| Cc1ccc(-c2csc(N(C(=O)N3CCN(c4cc5c(cc4F)c(=O)c(C(=O)O)cn5C4CC4)CC3)c3ccccc3)n2)cc1 | -6.73% (active) |
| COc1ccc(/C=C/C(=O)NCCO)cc1 | 101% |
| Nc1cccc(-c2ccc(COc3ccc(CC4SC(=O)NC4=O)cc3)cc2)c1 (stereo unspecified) | 29.4% |
| CCNC(=O)Nc1ncccc1OCc1ccc(F)cc1 | 101% |
| CNC(=O)c1cc(Oc2ccc3nc(NC(=O)c4ccc5ncccc5c4)sc3c2)ccn1 | 73.7% |
| COc1ccc(S(=O)(=O)NCCCNc2nccc(-c3c(-c4cccc([N+](=O)[O-])c4)nc4sccn34)n2)cc1 | 16.2% |
| C=C(C)[C@@H]1CC[C@]2(C(=O)OC)CC[C@]3(C)[C@H](CC[C@@H]4[C@@]5(C)CC/C(=N\OCCC(=NCCC#N)NOCCC#N)C(C)(C)[C@@H]5CC[C@]43C)[C@@H]12 | 4.41% [100 µM] (active) |
